The values below come from paper PMC5700166.

What all share (assay): protein-binding microarray (PBM); PBM: ~300 nM protein, 6 mM HEPES pH 7.8, 80 mM KCl, 0.5 mM EDTA, 0.5 mM EGTA, 6% glycerol, 35 ng/ul poly-dIdC, 1% milk, 1 h, room temperature; Ap Aiptasia and Nv Nematostella (sea anemones) / Co Capsaspora / Aq Amphimedon (sponge) / Dm Drosophila / Hu human; RHD is the Rel homology domain; high values mean tight binding
What all share (conditions): dsDNA, one strand shown

The target in experiment [1] is T1, GST-Nv-NF-kB (Cys allele) (Nematostella vectensis, UniProt E5G601 2-411).
T1 sequence: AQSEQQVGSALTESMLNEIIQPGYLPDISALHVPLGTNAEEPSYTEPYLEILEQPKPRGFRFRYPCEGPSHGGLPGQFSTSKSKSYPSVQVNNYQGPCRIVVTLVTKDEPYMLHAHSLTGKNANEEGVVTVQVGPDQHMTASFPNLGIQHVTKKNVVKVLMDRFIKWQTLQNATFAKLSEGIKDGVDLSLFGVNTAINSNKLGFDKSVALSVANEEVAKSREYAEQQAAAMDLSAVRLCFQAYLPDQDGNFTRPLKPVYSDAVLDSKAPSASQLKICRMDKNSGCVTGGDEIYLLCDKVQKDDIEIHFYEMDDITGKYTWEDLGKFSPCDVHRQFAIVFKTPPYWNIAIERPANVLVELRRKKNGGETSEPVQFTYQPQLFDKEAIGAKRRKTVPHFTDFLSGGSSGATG

The target in experiment [2] is T2, GST-Nv-NF-kB (Ser allele) (Nematostella vectensis, UniProt A7UNT2 2-411).
T2 sequence: T1 sequence with Q21R, C66S, S207N, E215Q, V217A, E225K, A268E, D399E

For a further experiment, the target named is T3, GST-Co-NF-kB (Capsaspora owczarzaki, UniProt F1ARL5 200-546).
T3 sequence: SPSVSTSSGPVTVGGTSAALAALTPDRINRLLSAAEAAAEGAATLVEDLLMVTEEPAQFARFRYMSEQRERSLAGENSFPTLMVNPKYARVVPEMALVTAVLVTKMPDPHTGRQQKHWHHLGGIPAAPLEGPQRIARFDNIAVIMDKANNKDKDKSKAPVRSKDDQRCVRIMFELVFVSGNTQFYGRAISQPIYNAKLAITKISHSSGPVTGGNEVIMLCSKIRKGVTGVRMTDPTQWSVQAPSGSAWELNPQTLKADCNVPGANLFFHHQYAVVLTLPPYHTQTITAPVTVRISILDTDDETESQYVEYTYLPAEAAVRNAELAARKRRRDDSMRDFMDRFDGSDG

Another experiment concerns the target T4, GST-Aq-NF-kB (Amphimedon queenslandica, UniProt A9Y5G7 2-389).
T4 sequence: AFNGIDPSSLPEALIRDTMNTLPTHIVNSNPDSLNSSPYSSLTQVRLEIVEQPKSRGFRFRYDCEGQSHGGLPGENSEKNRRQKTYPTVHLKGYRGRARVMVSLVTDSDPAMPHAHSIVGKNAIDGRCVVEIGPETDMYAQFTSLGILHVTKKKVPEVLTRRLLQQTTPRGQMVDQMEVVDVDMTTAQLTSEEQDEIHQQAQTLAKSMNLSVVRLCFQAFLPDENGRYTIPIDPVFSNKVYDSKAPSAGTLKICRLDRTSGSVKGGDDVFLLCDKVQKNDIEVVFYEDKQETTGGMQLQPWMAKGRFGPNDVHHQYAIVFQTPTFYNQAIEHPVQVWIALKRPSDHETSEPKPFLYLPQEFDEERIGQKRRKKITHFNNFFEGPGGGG

The target in another experiment is GST-Hu-p50 (Homo sapiens, UniProt P19838 7-356).
Sequence of GST-Hu-p50 (P19838 7-356): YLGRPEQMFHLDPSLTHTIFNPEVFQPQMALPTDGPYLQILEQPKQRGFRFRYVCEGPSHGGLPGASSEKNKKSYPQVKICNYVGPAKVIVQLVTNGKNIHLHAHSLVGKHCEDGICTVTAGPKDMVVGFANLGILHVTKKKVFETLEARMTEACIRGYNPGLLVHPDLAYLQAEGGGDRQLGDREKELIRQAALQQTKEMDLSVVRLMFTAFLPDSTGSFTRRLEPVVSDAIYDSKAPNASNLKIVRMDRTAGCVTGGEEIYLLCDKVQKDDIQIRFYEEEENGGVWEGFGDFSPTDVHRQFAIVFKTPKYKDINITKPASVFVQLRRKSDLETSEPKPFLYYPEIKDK
For another experiment, the target named is T5, GST-Dm-Relish (Drosophila melanogaster, UniProt Q94527 99-473).
T5 sequence: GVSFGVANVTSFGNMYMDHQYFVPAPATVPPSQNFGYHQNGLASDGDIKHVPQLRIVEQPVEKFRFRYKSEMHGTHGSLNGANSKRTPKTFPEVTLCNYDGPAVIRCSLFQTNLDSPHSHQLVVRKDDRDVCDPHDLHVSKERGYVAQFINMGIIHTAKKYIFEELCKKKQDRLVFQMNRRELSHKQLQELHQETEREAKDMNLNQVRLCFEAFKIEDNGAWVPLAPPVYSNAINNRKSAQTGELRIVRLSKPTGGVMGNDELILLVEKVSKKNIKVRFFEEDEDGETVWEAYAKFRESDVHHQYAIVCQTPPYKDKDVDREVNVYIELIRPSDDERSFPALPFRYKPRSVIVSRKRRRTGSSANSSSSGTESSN

For another experiment, the target named is T6, GST-Ap-NF-kB RHD (Exaiptasia pallida (Aiptasia), UniProt A0A913YAJ5 2-422).
T6 sequence: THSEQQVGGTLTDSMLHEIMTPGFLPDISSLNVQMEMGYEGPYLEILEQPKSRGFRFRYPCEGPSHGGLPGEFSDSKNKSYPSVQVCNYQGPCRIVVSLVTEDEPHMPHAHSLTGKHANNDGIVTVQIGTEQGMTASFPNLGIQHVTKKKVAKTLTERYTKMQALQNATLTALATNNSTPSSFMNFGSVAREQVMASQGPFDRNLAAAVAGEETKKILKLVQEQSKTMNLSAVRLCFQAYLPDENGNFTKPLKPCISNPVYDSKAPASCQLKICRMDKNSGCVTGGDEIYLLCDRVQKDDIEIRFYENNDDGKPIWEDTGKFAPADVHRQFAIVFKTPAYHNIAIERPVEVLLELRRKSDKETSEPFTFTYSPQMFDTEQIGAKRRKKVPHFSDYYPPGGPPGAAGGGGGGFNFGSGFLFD

Changes are numbered by the printed parent chain.

As for “CCGATTAACATCAGTTGGGAAAATGATGTTAATCGGGTCTTGATTCGCTTGACGCTGCTG”, the binding signal turned out to be 3.62 z-score in experiment [1]; 4.31 z-score in experiment [2]; 2.64 z-score with GST-Co-NF-kB; 1.77 z-score with GST-Aq-NF-kB; 2.33 z-score with GST-Hu-p50.
For the sequence “CCGATTAACATCAGGAAATTCCATGATGTTAATCGGGTCTTGATTCGCTTGACGCTGCTG”, the binding signal in experiment [1] was determined as 1.06 z-score; in the experiment with GST-Dm-Relish, 1.68 z-score; with GST-Aq-NF-kB, 3.91 z-score; with GST-Hu-p50, 1.1 z-score.
As to “CCGATTAACATCACTTCGGGAAATGATGTTAATCGGGTCTTGATTCGCTTGACGCTGCTG”, the binding signal in experiment [1] amounted to 2.8 z-score; in experiment [2], 1.97 z-score; in the experiment with GST-Co-NF-kB, 2.89 z-score; with GST-Aq-NF-kB, 2.16 z-score; in the experiment with GST-Hu-p50 it was 1.48 z-score.
With “CCGATTAACATCAAATTTTCCGGTGATGTTAATCGGGTCTTGATTCGCTTGACGCTGCTG”, the binding signal in experiment [2] is 1.67 z-score; in the experiment with GST-Dm-Relish, 1.54 z-score; with GST-Aq-NF-kB, 2.04 z-score; with GST-Hu-p50, 1.95 z-score.
Regarding “CCGATTAACATCACCCCAAACGCTGATGTTAATCGGGTCTTGATTCGCTTGACGCTGCTG”, the binding signal worked out at 1.27 z-score with GST-Ap-NF-kB RHD, 1.79 z-score with GST-Co-NF-kB, 1.09 z-score with GST-Aq-NF-kB and 1.17 z-score with GST-Hu-p50.
Take “CCGATTAACATCAAAGTGGGAAATGATGTTAATCGGGTCTTGATTCGCTTGACGCTGCTG”: the binding signal came to 3.3 z-score in experiment [1]; 2.91 z-score in experiment [2]; 2.54 z-score with GST-Co-NF-kB; 1.64 z-score in the experiment with GST-Aq-NF-kB; 2.09 z-score in the experiment with GST-Hu-p50.
Regarding “CCGATTAACATCAGACCCCCCCCTGATGTTAATCGGGTCTTGATTCGCTTGACGCTGCTG”, the binding signal in the experiment with GST-Ap-NF-kB RHD came to 5.15 z-score; with GST-Co-NF-kB, 4.59 z-score; in the experiment with GST-Dm-Relish it was 4.7 z-score; with GST-Aq-NF-kB, 4.8 z-score; in the experiment with GST-Hu-p50 it was 4.03 z-score.
In the case of “CCGATTAACATCAAAATTTCCGGTGATGTTAATCGGGTCTTGATTCGCTTGACGCTGCTG”, the binding signal in experiment [2] was determined as 1.02 z-score; in the experiment with GST-Dm-Relish it was 1.67 z-score; with GST-Aq-NF-kB, 3.05 z-score; in the experiment with GST-Hu-p50 it was 2.46 z-score.
“CCGATTAACATCAAGAATTTTCCTGATGTTAATCGGGTCTTGATTCGCTTGACGCTGCTG”: the binding signal was 1.03 z-score in experiment [2], 1.12 z-score with GST-Aq-NF-kB and 1.25 z-score in the experiment with GST-Hu-p50.
Regarding “CCGATTAACATCAAGGGCTTTCCTGATGTTAATCGGGTCTTGATTCGCTTGACGCTGCTG”, the binding signal turned out to be 1.28 z-score in the experiment with GST-Ap-NF-kB RHD, 2.98 z-score with GST-Dm-Relish, 3.6 z-score in the experiment with GST-Aq-NF-kB and 1.47 z-score with GST-Hu-p50.
Regarding “CCGATTAACATCAAAAAAATTCCTGATGTTAATCGGGTCTTGATTCGCTTGACGCTGCTG”, the binding signal in experiment [1] is 1.23 z-score; in experiment [2], 1.22 z-score; with GST-Dm-Relish, 3.84 z-score; with GST-Aq-NF-kB, 2.87 z-score; with GST-Hu-p50, 1.79 z-score.
Turning to “CCGATTAACATCAAAAAAGTCCGTGATGTTAATCGGGTCTTGATTCGCTTGACGCTGCTG”, the binding signal in experiment [1] came out at 1.12 z-score; with GST-Dm-Relish, 4.7 z-score; with GST-Aq-NF-kB it was 3.69 z-score; with GST-Hu-p50, 1.4 z-score.
As for “CCGATTAACATCAAATTTCCGGGTGATGTTAATCGGGTCTTGATTCGCTTGACGCTGCTG”, the binding signal in experiment [2] stood at 1.31 z-score; with GST-Co-NF-kB, 1.32 z-score; with GST-Aq-NF-kB, 1.44 z-score; with GST-Hu-p50, 1.02 z-score.
Consider “CCGATTAACATCAGGTGATCACCTGATGTTAATCGGGTCTTGATTCGCTTGACGCTGCTG”, for which the binding signal in experiment [2] worked out at 2.18 z-score; with GST-Dm-Relish it was 2.86 z-score; in the experiment with GST-Aq-NF-kB it was 1.32 z-score; in the experiment with GST-Hu-p50, 1.9 z-score.
On to “CCGATTAACATCAACGGGTCCCTTGATGTTAATCGGGTCTTGATTCGCTTGACGCTGCTG”, for which the binding signal in the experiment with GST-Ap-NF-kB RHD came out at 2.6 z-score; in experiment [1], 1.84 z-score; with GST-Aq-NF-kB, 2.73 z-score.
